A short description of experiment [1]: qHTS assay to identify small molecule antagonists of the thyroid receptor (TR) signaling pathway (AID 743065). Further: series mostly up to about 70 µM; nearly all actives have a fitted effect of over 55% in size. The method in brief:
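GH3.TRE-Luc rat pituitary cells (two TREs driving luciferase) were dosed with compound, then stimulated with 1 nM T3 (final) for 23.5 h at 37 C. ONE-Glo luminescence was the read-out, with CellTiter-Fluor fluorescence as the cytotoxicity counter-screen.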
(Quantitative high-throughput screening tests each substance at several concentrations.)

For experiment [2], the system named is thyroid hormone receptor (rat, GH3 cells). As to the kind of experiment: qHTS assay to identify small molecule agonists of the thyroid receptor (TR) signaling pathway (AID 743066; calls by dose curve).
For experiment [3], the target named is Estrogen receptor (Homo sapiens) (UniProt P03372). The experiment is described as follows: qHTS assay to identify small molecule antagonists of the estrogen receptor alpha (ER-alpha) signaling pathway (AID 743069; active means well fitted curve in the direction sought with a large enough effect in the signal ratio in the repeat runs, not every such curve was filed as active; the % refers to the signal ratio). The method in brief: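 Reporter cells (ER-alpha-bla, HEK293 background) are conditioned overnight in stripped-serum medium (2% charcoal-stripped FBS). Compound and 17beta-estradiol exposure runs 18 hr at 37C, 5% CO2.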
Estrogen receptor (Homo sapiens), sequence (P03372 whole entry, looked up): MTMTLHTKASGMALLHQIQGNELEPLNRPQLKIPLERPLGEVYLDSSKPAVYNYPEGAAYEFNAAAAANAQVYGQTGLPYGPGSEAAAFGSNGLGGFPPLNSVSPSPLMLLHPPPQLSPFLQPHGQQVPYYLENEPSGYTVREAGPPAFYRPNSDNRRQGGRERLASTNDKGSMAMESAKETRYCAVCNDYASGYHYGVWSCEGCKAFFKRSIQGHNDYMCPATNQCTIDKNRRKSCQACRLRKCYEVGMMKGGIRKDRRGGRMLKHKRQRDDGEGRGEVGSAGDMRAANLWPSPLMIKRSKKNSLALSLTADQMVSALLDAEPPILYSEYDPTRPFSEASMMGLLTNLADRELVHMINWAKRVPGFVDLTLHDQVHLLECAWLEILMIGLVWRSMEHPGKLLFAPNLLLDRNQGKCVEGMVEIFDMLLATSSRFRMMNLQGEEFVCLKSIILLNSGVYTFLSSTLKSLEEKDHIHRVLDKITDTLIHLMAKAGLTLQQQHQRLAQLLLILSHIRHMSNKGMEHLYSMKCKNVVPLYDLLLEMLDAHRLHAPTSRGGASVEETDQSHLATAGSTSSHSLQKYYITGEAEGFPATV

A short description of experiment [4]: qHTS assay to identify small molecule antagonists of the estrogen receptor alpha (ER-alpha) signaling pathway - cell viability counter screen (AID 743074; calls by dose curve;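 further: HEK293 cells carrying ER-alpha-UAS-bla reporter stimulated with 17beta-estradiol; nearly all actives have a fitted effect of over 45% in size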).
For experiment [5], the target named is Estrogen receptor (Homo sapiens) (UniProt P03372). The experiment is described as follows: qHTS assay to identify small molecule agonists of the estrogen receptor alpha (ER-alpha) signaling pathway (AID 743075; calls by dose curve;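 further: HEK293 GripTite cells with ER-alpha and UAS-driven beta-lactamase reporter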).
The target is the same in experiment [6]. As to the kind of experiment: qHTS assay to identify small molecule agonists of the estrogen receptor alpha (ER-alpha) signaling pathway using the BG1 cell line (AID 743079). Further: nearly all actives have a fitted effect of over 20% in size. Further: potency means the concentration at half of the fitted maximal effect.
Experiment [7] in a line: qHTS assay to identify small molecule antagonists of the estrogen receptor alpha (ER-alpha) signaling pathway using the BG1 cell line (AID 743080; calls by dose curve;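 further: BG1 cells stimulated with 17beta-estradiol alongside compound; series mostly up to about 70 µM; nearly all actives have a fitted effect of over 25% in size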). The method in brief: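 Readout is ONE-Glo luminescence, taken 30 min at room temperature after reagent addition, preceded by a CellTiter-Fluor viability read; BG1-Luc-4E2 cells had received compound and 17beta-estradiol for 21.5 h at 37 C.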

The nature of experiment [8]: qHTS assay to identify small molecule antagonists of the estrogen receptor alpha (ER-alpha) signaling pathway using the BG1 cell line - cell viability counter screen (AID 743081).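 Further: compound given together with 17beta-estradiol as the ER stimulus; series mostly up to about 70 µM; nearly all actives have a fitted effect of over 45% in size.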
A further experiment addresses Aromatase (Homo sapiens) (UniProt P11511). The experiment is described as follows: qHTS assay to identify aromatase inhibitors (AID 743083). Further: series mostly up to about 70 µM; nearly all actives have a fitted effect of over 55% in size.
A short description of experiment [9]: qHTS assay to identify aromatase inhibitors - cell viability counter screen (AID 743084).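 Further: cells stimulated with testosterone during compound exposure; nearly all actives have a fitted effect of over 55% in size.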
Experiment [10] concerns the target Aryl hydrocarbon receptor (Homo sapiens) (UniProt P35869). As to the kind of experiment: qHTS assay to identify small molecule that activate the aryl hydrocarbon receptor (AhR) signaling pathway (AID 743085). Further: nearly all actives have a fitted effect of over 15% in size. Further: potency means the concentration at half of the fitted maximal effect.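 On activation: HG2L7.5c1 human HepG2 liver cells with stably integrated DRE-driven firefly reporter; series mostly up to about 70 µM.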 The method in brief: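 Steps: seed HepG2-AhR-luc cells; allow 5 h at 37C; pin-transfer test compound or vehicle; incubate 24 h at 37C; add viability dye (30 min, 37C) and read fluorescence; add luciferase substrate (30 min, RT) and read luminescence.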

The nature of experiment [11]: qHTS assay to identify small molecule that activate the aryl hydrocarbon receptor (AhR) signaling pathway - cell viability counter screen (AID 743086).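 Further: HepG2 liver cells carrying the AhR DRE luciferase reporter; series mostly up to about 70 µM; nearly all actives have a fitted effect of over 45% in size.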 The method in brief:
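HepG2-AhR-luc (HG2L7.5c1) cells, 4000/well, treated 24 h at 37 C with compound; viability measured as CellTiter-Fluor fluorescence after 30 min in the same wells as the luciferase read.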

For experiment [12], the target named is Peroxisome proliferator-activated receptor gamma (Homo sapiens) (UniProt P37231). As to the kind of experiment: qHTS assay to identify small molecule agonists of the peroxisome proliferator-activated receptor gamma (PPARg) signaling pathway (AID 743094; active means well fitted activation curve with a large enough effect in the signal ratio in the repeat runs, not every such curve was filed as active; the % refers to the signal ratio). The method in brief: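 Compounds dissolved in DMSO were added to PPARg UAS-bla HEK293H cells for 17 h at 37C, and reporter expression was quantified by fluorescence intensity after 1 h with LiveBLAzer B/G FRET substrate.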
Peroxisome proliferator-activated receptor gamma (Homo sapiens), sequence (P37231 whole entry, looked up): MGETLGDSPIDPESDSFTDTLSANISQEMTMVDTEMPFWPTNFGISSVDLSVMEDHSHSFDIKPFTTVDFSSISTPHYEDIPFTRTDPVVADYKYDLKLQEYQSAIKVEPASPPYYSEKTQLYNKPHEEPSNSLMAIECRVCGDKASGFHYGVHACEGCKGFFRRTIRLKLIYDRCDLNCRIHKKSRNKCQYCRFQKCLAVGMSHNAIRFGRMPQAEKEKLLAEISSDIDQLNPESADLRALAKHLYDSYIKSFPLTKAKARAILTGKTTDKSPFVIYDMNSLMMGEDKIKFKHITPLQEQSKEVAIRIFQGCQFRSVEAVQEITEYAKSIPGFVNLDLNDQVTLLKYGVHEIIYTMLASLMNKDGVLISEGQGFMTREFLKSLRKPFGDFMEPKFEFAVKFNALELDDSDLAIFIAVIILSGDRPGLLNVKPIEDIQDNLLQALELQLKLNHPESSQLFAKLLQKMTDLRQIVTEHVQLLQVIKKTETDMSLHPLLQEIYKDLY

Experiment [13] is described as follows: qHTS assay to identify small molecule antagonists of the peroxisome proliferator-activated receptor gamma (PPARg) signaling pathway - cell viability counter screen (AID 743194). Further: nearly all actives have a fitted effect of over 55% in size. The method in brief:
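Cytotoxicity counter screen in PPARg-bla HEK293H cells, same wells as reporter assay. Compounds plus 50 nM rosiglitazone (final) for 17 h at 37 C, then viability read by CellTiter-Glo luminescence.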

The nature of experiment [14]: qHTS assay for small molecule agonists of the antioxidant response element (ARE) signaling pathway (AID 743202; active means well fitted activation curve with a large enough effect in the signal ratio in the repeat runs, not every such curve was filed as active; the % refers to the signal ratio). The method in brief:
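Agonist mode reporter screen: HepG2 cells with ARE-controlled beta-lactamase are incubated with test compounds for 16 h at 37 C, and beta-lactamase activity is measured as fluorescence of cleaved B/G FRET substrate.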

Experiment [15] is described as follows: qHTS assay for small molecule agonists of the antioxidant response element (ARE) signaling pathway - cell viability counter screen (AID 743203; calls by dose curve; further: nearly all actives have a fitted effect of over 55% in size). The method in brief:
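Following 16 hrs of compound treatment at 37C, HepG2 cells with an ARE-controlled beta-lactamase gene were lysed with CellTiter-Glo. Luminescence was read after 30 min at room temperature.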

Experiment [16] is described as follows: qHTS assay for small molecule activators of the heat shock response signaling pathway - cell viability counter screen (AID 743209). Further: nearly all actives have a fitted effect of over 50% in size. The method in brief:
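Readout: CellTiter-Glo luminescence, 30 min at room temperature. System: HSE-bla HeLa cells, 1500/well, plated overnight. Treatment: compounds in DMSO, 5 h at 37 C.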

A short description of experiment [17]: qHTS assay to identify small molecule agonists of the peroxisome proliferator-activated receptor delta (PPARd) signaling pathway - cell viability counter screen (AID 743211). Further: nearly all actives have a fitted effect of over 55% in size. The method in brief:
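Viability of GeneBLAzer PPARd UAS-bla HEK293H cells was assessed after 17 h compound incubation at 37C, using CellTiter-Glo reagent added after the reporter read and luminescence recorded 30 min later.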

For experiment [18], the target named is Peroxisome proliferator-activated receptor gamma (Homo sapiens) (UniProt P37231). As to the kind of experiment: qHTS assay to identify small molecule antagonists of the peroxisome proliferator-activated receptor gamma (PPARg) signaling pathway (AID 743191; calls by dose curve; further: series mostly up to about 63 µM; nearly all actives have a fitted effect of over 30% in size). The method in brief:
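GeneBLAzer PPARg UAS-bla HEK293H cells, 5 h post-plating, exposed to compounds 17 h at 37C. LiveBLAzer B/G FRET substrate added for 1 h at room temperature; beta-lactamase reporter read by fluorescence intensity.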

A short description of experiment [19]: qHTS assay for small molecule activators of the heat shock response signaling pathway (AID 743210; active means well fitted activation curve with a large enough effect in the signal ratio in the repeat runs, with a control signal flat, not every such curve was filed as active; the % refers to the signal ratio;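 further: HeLa cells with beta-lactamase reporter driven by heat shock elements; series mostly up to about 63 µM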). The method in brief: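 Quantitative high-throughput format using an engineered HeLa line in which heat shock response elements drive beta-lactamase; after 5 h with compound, cells received a B/G FRET substrate and fluorescence was read.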

Several values for one entry are separate records, joined by “and”; a condition that tells them apart may be missing. Equal values may be shown once. Records with an inconclusive call do not appear. Some compounds were tested as several samples or in several runs, with calls that do not always agree. Activity calls are given as the source filed them. Unless noted, the call rests on the fitted dose curve; in most records, active means well fitted curve in the direction sought with a large enough effect in the repeat runs; inconclusive means weak or mixed curves; inactive means no such curve, though single readings can be large; an effect the other way counts as inactive or inconclusive.

Our source for the Potency and outcome values is PubChem BioAssay (Tox21).

Aromatase (Homo sapiens), sequence (P11511 whole entry, looked up): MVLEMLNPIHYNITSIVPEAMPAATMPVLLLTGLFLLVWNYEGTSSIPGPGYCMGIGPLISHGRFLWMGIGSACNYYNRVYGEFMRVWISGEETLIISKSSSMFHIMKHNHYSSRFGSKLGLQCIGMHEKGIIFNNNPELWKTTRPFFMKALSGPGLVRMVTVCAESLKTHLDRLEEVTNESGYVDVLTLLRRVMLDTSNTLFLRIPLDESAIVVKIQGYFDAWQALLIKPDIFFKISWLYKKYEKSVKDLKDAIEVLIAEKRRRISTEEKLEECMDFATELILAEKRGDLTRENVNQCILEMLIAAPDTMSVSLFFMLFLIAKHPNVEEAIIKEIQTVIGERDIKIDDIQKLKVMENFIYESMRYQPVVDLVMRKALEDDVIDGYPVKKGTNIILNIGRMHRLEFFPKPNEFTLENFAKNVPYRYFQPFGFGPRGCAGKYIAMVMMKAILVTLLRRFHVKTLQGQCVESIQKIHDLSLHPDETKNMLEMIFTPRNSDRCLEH
Aryl hydrocarbon receptor (Homo sapiens), sequence (P35869 whole entry, looked up): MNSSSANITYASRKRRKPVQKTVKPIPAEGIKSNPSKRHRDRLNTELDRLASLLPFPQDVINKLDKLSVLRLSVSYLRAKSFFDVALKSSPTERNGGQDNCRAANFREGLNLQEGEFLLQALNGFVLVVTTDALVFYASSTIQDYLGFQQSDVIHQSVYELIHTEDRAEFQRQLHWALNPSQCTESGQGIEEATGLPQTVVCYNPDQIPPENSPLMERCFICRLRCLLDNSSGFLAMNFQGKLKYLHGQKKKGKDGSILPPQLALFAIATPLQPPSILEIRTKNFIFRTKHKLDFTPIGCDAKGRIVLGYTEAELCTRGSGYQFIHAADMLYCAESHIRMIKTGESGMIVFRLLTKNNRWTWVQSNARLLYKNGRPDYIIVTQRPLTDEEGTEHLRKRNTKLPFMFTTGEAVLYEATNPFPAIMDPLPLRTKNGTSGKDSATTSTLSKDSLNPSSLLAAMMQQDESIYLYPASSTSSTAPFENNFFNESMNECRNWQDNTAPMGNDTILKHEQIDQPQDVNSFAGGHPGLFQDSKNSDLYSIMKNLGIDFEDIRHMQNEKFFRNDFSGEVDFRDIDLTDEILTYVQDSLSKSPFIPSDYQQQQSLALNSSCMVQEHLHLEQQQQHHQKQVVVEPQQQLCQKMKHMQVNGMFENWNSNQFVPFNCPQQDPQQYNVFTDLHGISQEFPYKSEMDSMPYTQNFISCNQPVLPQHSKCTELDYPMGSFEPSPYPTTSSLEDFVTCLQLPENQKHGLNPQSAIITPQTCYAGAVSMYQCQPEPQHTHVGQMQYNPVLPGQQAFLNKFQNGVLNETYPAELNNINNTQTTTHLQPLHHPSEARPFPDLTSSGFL

Regarding `CC(=O)CC(=O)Nc1ccccc1C`, the Potency entry in [1], in [2], in experiment [3], in experiment [5], in experiment [6] and in experiment [7] was “inactive” in each case. The Potency entry (in experiment [8]; with Aromatase (Homo sapiens); in experiment [9]; in experiment [10]; in experiment [14]) was “inactive” throughout. In addition, the result in [4], in experiment [11], in [12], in [13], in [15] and in experiment [16] was inactive. Moreover, the result in experiment [17] was inactive.

Take `CCCCCCCCCC`: the Potency entry in experiment [1], in experiment [2], in experiment [3], in experiment [5], in [6] and in [7] was “inactive” in each case. Moreover, the Potency result (in experiment [8]; in the experiment with Aromatase (Homo sapiens); in experiment [9]; in experiment [10]; in [14]; in [19]) was “inactive” each time. For the same compound, the result in [4], in experiment [11], in [12], in [18], in [13] and in experiment [15] was inactive. Also, the result in experiment [16] and in [17] was inactive.

Turning to `Cc1ccc(N(C)C)cc1`, the Potency result in experiment [1], in experiment [2], in experiment [3], in experiment [5], in [7] and in experiment [8] was “inactive” each time. The Potency entry (in the experiment with Aromatase (Homo sapiens); in experiment [9]; in experiment [14]) was “inactive” each time. For the same compound, the compound was called inactive in [4], in experiment [11], in [12], in experiment [18], in [13] and in experiment [16]. Further, the call in experiment [17] was inactive. Also, the Potency in [6] was 61.1 µM (active); in [10], “inactive and 68.6 µM (active)”.

On to `CC(=O)Nc1cccc(O)c1`, for which the Potency entry in experiment [1], in experiment [2], in [3], in experiment [5], in experiment [6] and in [7] was “inactive” each time. Also, the Potency entry (in [8]; with Aromatase (Homo sapiens); in experiment [9]; in experiment [10]; in experiment [14]; in [19]) was “inactive” each time. Moreover, the result in [4], in experiment [11], in experiment [12], in experiment [18], in experiment [13] and in experiment [15] was inactive. The result in experiment [16] and in experiment [17] was inactive.

On to `COS(C)(=O)=O`, for which the Potency entry in [1], in [2], in [3], in [5], in experiment [6] and in experiment [7] was “inactive” throughout. The Potency entry (in experiment [8]; in the experiment with Aromatase (Homo sapiens); in experiment [9]; in experiment [10]; in experiment [14]) was “inactive” each time. For the same compound, the compound was called inactive in experiment [4], in [11], in experiment [12], in [18], in [13] and in experiment [16]. Moreover, the compound was called inactive in [17].

Consider `OC[C@H]1O[C@@](CO)(O[C@H]2O[C@H](CO)[C@@H](O)[C@H](O)[C@H]2O)[C@@H](O)[C@@H]1O`, for which the Potency result in [1], in experiment [2], in [3], in [5], in experiment [6] and in [7] was “inactive” throughout. For the same compound, the Potency result (in [8]; in the experiment with Aromatase (Homo sapiens); in [9]; in experiment [10]; in experiment [14]) was “inactive” in each case. Further, the compound was called inactive in experiment [4], in experiment [11], in experiment [12], in experiment [13], in experiment [15] and in experiment [16]. In [17], the compound was classed as inactive.

`O=C=NCCCCCCN=C=O`: the Potency entry in [1], in experiment [2], in experiment [3], in [5], in experiment [6] and in [7] was “inactive” in each case. Besides, the Potency entry (in experiment [8]; with Aromatase (Homo sapiens); in experiment [9]; in experiment [10]; in [14]; in experiment [19]) was “inactive” in each case. Further, the call in experiment [4], in [11], in experiment [12], in [18], in experiment [13] and in experiment [16] was inactive. Further, the outcome in experiment [17] was inactive.

As to `O=C(OCCOCCOC(=O)c1ccccc1)c1ccccc1`, the Potency entry in experiment [1], in experiment [2], in experiment [3], in experiment [5], in experiment [6] and in experiment [7] was “inactive” throughout. The Potency entry (in experiment [8]; with Aromatase (Homo sapiens); in experiment [9]; in experiment [10]; in experiment [14]; in experiment [19]) was “inactive” in each case. For the same compound, the compound was called inactive in [4], in experiment [11], in [12], in experiment [18], in [13] and in [16]. Also, the compound was called inactive in [17].
